Only some compounds are listed: those with a hit (about 4.6% of all), similar ones and a draw of the others.
D1 PAM – Potentiators of Human D1 Dopamine Receptor: qHTS; D(1A) dopamine receptor (Homo sapiens), P21728; hit rate 0.036% among 360,000; potentiation, % at 10 µM; HEK293 TREx D1 cells, calcium flux, dopamine EC20 potentiation; in the data active = potentiation above about 30%; note: 0% is about no effect
Target sequence (P21728 whole entry, looked up): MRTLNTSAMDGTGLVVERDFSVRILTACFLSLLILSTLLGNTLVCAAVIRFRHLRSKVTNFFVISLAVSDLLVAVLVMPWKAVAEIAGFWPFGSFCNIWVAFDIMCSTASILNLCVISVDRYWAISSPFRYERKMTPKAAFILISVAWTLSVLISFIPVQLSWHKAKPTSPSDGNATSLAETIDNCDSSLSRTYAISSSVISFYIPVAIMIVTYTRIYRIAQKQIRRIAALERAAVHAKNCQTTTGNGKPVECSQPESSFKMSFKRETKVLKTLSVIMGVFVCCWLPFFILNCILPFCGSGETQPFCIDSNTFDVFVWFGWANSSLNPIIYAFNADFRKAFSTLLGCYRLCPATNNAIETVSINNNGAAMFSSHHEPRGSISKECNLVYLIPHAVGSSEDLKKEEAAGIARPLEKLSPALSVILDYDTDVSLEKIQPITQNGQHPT
TRHR ag – qHTS for Small Molecule Agonists and Allosteric Enhancers of Human TRH Receptor: Primary Screen for Agonists; Thyrotropin-releasing hormone receptor (Homo sapiens), P34981; TRHR cells, calcium flux fluo-8, FDSS agonist mode; activation, % at 2 µM; hit rate 0.18% among 360,000; AID 493084, 2011; note: 0% is about no effect
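Agonist-mode FDSS calcium read (Ex 480/Em 530, 1 s cycles) in 1536-well TRHR cells with fluo-8 dye, after 10-cycle baseline and 23 nL compound addition; TRH at EC20 (10 nM final) added afterwards for the enhancer phase.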
TRHR enhancer – qHTS for Small Molecule Agonists and Allosteric Enhancers of Human TRH Receptor: Primary Screen for Enhancers | TRHR cells, fluo-8 calcium fluorescence, EC20 TRH enhancement | enhancement, % at 2 µM | hit rate 0.66% among 360,000; in the data active = enhancement above about 30%; note: 0% is about no effect
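TRHR-expressing cells loaded with fluo-8 calcium dye were read kinetically (ex 480/em 530) during compound addition, then stimulated with an EC20 of TRH (10 nM final). Enhancement of the Gq-mediated intracellular calcium response was scored.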
D1 antag – Antagonist of Human D 1 Dopamine Receptor: qHTS. activity change, negative = inhibition, % at 10 µM. AID 504652, 2011. HEK293 TREx D1 cells, calcium flux, dopamine EC80; stronger effect = lower value. hit rate 3.2% among 360,000. D(1A) dopamine receptor (Homo sapiens), P21728; in the data active = activity change below about -30%; note: % is set by controls: 0 for no effect and ±100 for the full control effect
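Inducible Hek293 Trex D1 cells (tetracycline, overnight, 30 C). Calcium dye 30–90 min RT. Antagonist mode: EC80 dopamine added after 180 s compound read.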
D1 agonist – Allosteric Agonists of the Human D1 Dopamine Receptor: qHTS; HEK293 T-REx D1 cells, calcium flux, agonist mode; activation, % at 2 µM; hit rate 1% among 360,000; AID 504660, 2011; note: 0% is about no effect
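Inducible HEK293 T-REx D1 cells, force-coupled to calcium signalling, were plated at 4000 cells/well with tetracycline and held overnight at 30 C. After no-wash calcium dye loading, compound-evoked calcium rise over 180 s flagged agonists.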
An asterisk follows results filed as active; / = no result shown. Cut-off read from the data, not from the text of the source, unless noted: active = activation above about 30%; inactive = the rest.

SMILES	D1 PAM	TRHR ag	TRHR enhancer	D1 antag	D1 agonist
Cc1onc(-c2ccccc2Cl)c1C(=O)Nc1nnc(-c2cccc([N+](=O)[O-])c2)s1	14.6	-0.6	3.7	39.3	41.2*
CC1CCN(c2nc3ccccc3nc2SCC(=O)Nc2ccccc2C(C)C)CC1	0.3	1.3	-1.5	9.7	2.2
COc1ccccc1/C=C\C(=O)NCC(=O)N/N=C(/C)c1cccc([N+](=O)[O-])c1	-1.6	-0.2	-0.9	-64.9*	-1.3
Cc1cc(NC(=O)Nc2nc3c(s2)CCCCCC3)ccc1Br	-0.6	-0.1	-0.9	1.6	6.3
CCCn1c(SCC(=O)c2ccc3c(c2)OCCO3)nnc1-c1ccco1	3.1	0.1	3.9	-35.6*	4.2
O=C(NCCc1nnc2ccc(N3CCCCCC3)nn12)c1ccccc1	-11.9	5.4	-0.6	-30.9*	41.2*
Cc1ccc(S(=O)(=O)c2nnn3c2nc(N(C)Cc2ccccc2)c2cc(Cl)ccc23)cc1C	-0.9	0.8	-7.2	-2.7	4.8
CCC(C(=O)O/N=C(\N)c1ccccc1)c1ccccc1 (configuration not stated)	0.0	0.5	-7.5	-4.9	3.6
COc1cc(CNC(C)(C)CO)cc(Br)c1OCc1ccc(Cl)cc1	-6.5	1.2	-6.7	-6.4	33.8*
CCN(C(=O)Cn1nnc2sc3c(c2c1=O)CCC(C(C)(C)C)C3)c1cccc(C)c1 (configuration not stated)	2.0	-0.3	-6.2	5.4	0.1
Cc1ccc(-c2cn3cccc(C)c3n2)cc1	3.5	-1.9	2.6	-4.3	2.0
Cc1nc(-n2nc(C)c(Cc3ccc(Cl)cc3)c2C)sc1C(=O)N1CCC(C)CC1	2.0	1.0	5.2	0.9	1.0
CCN(CC)CC(O)Cn1c2ccccc2c2ccccc21 (configuration not stated)	-0.8	0.0	3.3	-15.0	6.2
CN1CC2=Cc3ccccc3OC23Oc2ccccc2C=C3C1	-16.4	0.5	0.2	-50.9*	13.0
COc1cc(/C=C/C(=O)NCc2cccnc2)cc(OC)c1OC	-3.1	0.1	1.1	-15.4	3.0
C/C(=N\NC(=O)c1nn(C)c(C)c1Br)c1ccc(NC(=O)c2ccoc2C)cc1	-0.1	-0.9	30.9*	-1.6	2.2
COc1ccc(NC(=O)Cn2c(=O)n(CCC(=O)NCCc3ccc(OC)c(OC)c3)c(=O)c3ccccc32)cc1Cl	-0.8	0.6	6.8	11.2	0.3
Cc1ccc(Cn2c(SCc3cccnc3)nc3c2c(=O)n(C)c(=O)n3C)cc1	-0.7	-0.5	-0.8	14.5	1.8
c1ccc(CN2OCC3Cn4c(nc5ccccc54)C32)cc1 (configuration not stated)	-3.0	-0.3	-1.9	32.6	1.9
Cc1cccc(C(=O)n2nc(-c3cccnc3)nc2NCc2ccc(F)cc2)c1	12.2	1.1	-4.7	-0.5	12.4
O=[N+]([O-])c1ccccc1CN1CCN(Cc2c[nH]c3ccccc23)CC1	-9.6	1.7	19.8	-30.1*	18.8
O=C(N/N=C/c1ccc(OC(=O)c2ccccc2)c([N+](=O)[O-])c1)c1ccc(O)cc1	-9.5	-0.7	-3.4	-33.1*	4.2
CCn1cc(C(=O)N2CCN(c3cccc(C)c3C)CC2)c(=O)c2ccc(C)nc21	-0.9	-0.9	5.9	21.5	-0.6
CCOc1cccc(NC(=O)c2ccc(S(=O)(=O)N(C)C)cc2)c1	-12.2	-0.3	-5.3	-42.5*	3.9
O=C(COc1ccc(F)cc1)Nc1ccccc1C(=O)OCc1cc(=O)n2ccsc2n1	-0.7	1.1	-1.5	-11.3	-2.1
SMILES	D1 PAM	TRHR ag	TRHR enhancer	D1 antag	D1 agonist
COc1ccc(CCn2c(-c3ccccc3)nc3c(c(=O)c4ccccc4n3C)c2=O)cc1	-7.6	-0.1	3.7	-8.4	1.2
Cc1cc(CNC(=O)COc2ccccc2)c2ccccc2n1	2.7	-0.3	-4.8	-35.4*	14.1
O=C(O)c1cccc(NC(=O)c2cccc(S(=O)(=O)Nc3cccc([N+](=O)[O-])c3)c2)c1	16.5	0.5	-4.7	-0.6	0.2
COc1cc(C(=O)Nc2cnc(NC(=O)C(C)C)cc2C)cc(OC)c1OC	-8.6	-0.1	-0.4	-47.2*	0.7
O=C(OC1CCOC1=O)c1cccc(S(=O)(=O)Nc2cccc(Cl)c2)c1 (configuration not stated)	-4.5	-0.2	-0.2	-32.1*	10.7
CCCC1=NN2C(=N)/C(=C\c3ccc(SCc4ccco4)o3)C(=O)N=C2S1	-2.5	16.9	-8.3	3.0	63.0*
CC(=O)NC1=NN(C(C)=O)C(C)(c2cccnc2)S1 (configuration not stated)	-2.5	0.0	3.1	-46.3*	6.9
CC(C)Oc1cccc(C(=O)Nc2ccc(N3CCN(C)CC3)cc2)c1	-11.4	0.2	7.4	-56.9*	-0.6
Cc1ccc(CSc2oc(-c3ccco3)nc2S(=O)(=O)c2ccc(Br)cc2)cc1	0.1	2.2	-7.6	-35.1*	15.1
c1ccc(-c2cn(-c3ccccc3)c3[n+]2CCS3)cc1	-2.0	0.3	3.7	23.4	6.4
CSc1cccc(NC(=O)C2CCN(S(=O)(=O)c3ccc4c(c3)CCCN4C(=O)C3CCC3)CC2)c1	-4.5	-0.1	-5.0	-48.1*	2.8
Cc1ccccc1NC(=O)c1c(NC(=O)C(F)(F)F)sc2c1CCCCC2	-0.6	3.0	12.4	-20.9	35.4*
CC(=O)NC1CCCN(O)C(=O)/C=C(\C)CCOC(=O)C(NC(C)=O)CCCN(O)C(=O)/C=C(\C)CCOC(=O)C(NC(C)=O)CCCN(O)C(=O)/C=C(\C)CCOC1=O (configuration not stated)	-0.5	0.4	35.6*	11.1	-3.5
COc1ccc(-n2cc(-c3ccccc3)c3c(N4CCN(CCO)CC4)ncnc32)cc1	-13.2	3.8	-2.4	-35.8*	17.4
O=C1CC(C(=O)N2CCc3ccccc32)CN1c1ccccc1 (configuration not stated)	-2.3	-0.1	-4.1	-30.8*	-0.3
Cc1ccccc1CNC(=O)Nc1ccc(Cl)cc1	-5.5	-0.2	6.0	-46.2*	4.3
CC(Sc1nccn1C)C(=O)Nc1ccc(C(N)=O)cc1 (configuration not stated)	-4.8	0.2	31.1*	26.5	2.9
COc1ccccc1CNC(=O)C(CC(C)C)N1Cc2ccccc2C1=O (configuration not stated)	8.7	-0.5	0.8	-2.1	1.4
Cc1sc2ncn(CC(=O)N3CCN(c4ccc(F)cc4)CC3)c(=O)c2c1S(=O)(=O)N1CCCCC1	0.2	-0.2	1.0	-4.5	1.2
COc1ccc(NC(=O)c2nc(-c3ccc(C)cc3)n3c2CCCCC3)cc1	-1.9	0.2	-5.3	-3.2	2.5
O=[N+]([O-])c1ccc(-c2nn(-c3ccccc3)cc2/C=N/n2c(-c3ccncc3)n[nH]c2=S)cc1	2.3	0.1	4.5	-10.0	-0.3
N#Cc1cc2c(nc1SCc1ccccc1)CCCCC2	-2.3	0.1	7.9	5.1	12.3
CCc1sc(Nc2cccc(Cl)c2)nc1-c1cc2cccc(OC)c2oc1=O	-1.9	0.2	-3.0	-2.9	-1.4
O=C1CC(N2CCN(c3cccc(C(F)(F)F)c3)CC2)C(=O)N1c1ccccc1F (configuration not stated)	-3.0	0.6	5.8	4.0	1.6
COc1ccccc1NC(=S)NNC(=O)c1nn(C)c(C)c1Cl	-5.8	0.3	-20.4	-48.7*	1.2

Screening results from PubChem.
